# This is a sample that favours compounds with a hit; in the whole collection about 2.8% have one here.
# WRN helicase inh = inhibitors of human WRN helicase; AID 651768; hit rate 0.46% among 360,000; Q14191; Potency, µM (highest dose often 114 µM), without a hit: top-dose activity change, negative = inhibition, hits mostly inhibitors; WRN helicase unwinding, fluorescent forked duplex, kinetic; further: potency means the concentration at half of the fitted maximal effect; on the % scale 0 is the no-effect control and ±100 the full control effect; nearly all actives have a fitted effect of over 55% in size
#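 Screening of the MLSMR collection measured strand separation of a quenched forked DNA duplex (100 nM) by 20 nM WRN with 2 mM ATP, all final. Compounds were preincubated with enzyme 15 min at room temperature.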
# Pol iota inh = DNA polymerase iota (human) inhibition | Q9UNA4 | Pol iota fluorescent replication assay, 10 min | Potency, µM (highest dose often 115 µM), inactives show at the top dose activity, negative = inhibition, hits mostly inhibitors | hit rate 1% among 390,000 | AID 588590; further: potency means the concentration at half of the fitted maximal effect
#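 Fluorescent replication assay read twice, at 0 min and 10 min after adding 50 nM (final) substrate. Enzyme (10 nM) and compounds were first incubated 15 min at room temperature; enzyme-free buffer wells were negative controls.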
# POLH inh = inhibitors of human DNA polymerase eta; Q9Y253; recombinant Pol eta, fluorescent DNA replication assay; Potency, µM (titrated, usually from 114 µM), inactives show at the top dose activity change, negative = inhibition, most hits filed as inhibitors; hit rate 1.2% among 390,000; AID 588591; further: potency means the concentration at half of the fitted maximal effect; on the % scale 0 is the no-effect control and ±100 the full control effect
#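 Pol eta at 10 nM preincubated with compounds 15 min at room temperature; reaction started with fluorescent substrate (50 nM final) and read kinetically at 0 and 10 min.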
# Pol beta inh = blocks human DNA polymerase beta activity. Pol beta primer extension/strand displacement, fluorescence kinetic. Potency, µM (series often up to 114 µM), inactives show at the highest dose activity change, negative = inhibition, hits mostly inhibitors. hit rate 1.3% among 340,000. AID 485314; further: potency means the concentration at half of the fitted maximal effect; on the % scale 0 is the no-effect control and ±100 the full control effect
#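 10 nM enzyme + cpd, 15 min RT; start with substrate 50 nM final; read 0 min and after 10 min RT. Corrected, normalized data; 4-parameter Hill curve fit.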
# POLK inh = DNA polymerase kappa (human) inhibition; purified Pol kappa, fluorescent DNA synthesis assay, 10 min; Potency, µM (top dose mostly 107 µM), for inactives: at the highest dose activity, negative = inhibition, most hits filed as inhibitors; hit rate 0.53% among 400,000; further: potency means the concentration at half of the fitted maximal effect; on the % scale 0 is the no-effect control and ±100 the full control effect
#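 First, compounds were pin-transferred onto 10 nM Pol kappa. After 15 min at room temperature, substrate was added to 50 nM final. Fluorescence was then measured kinetically at 0 and 10 min.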
# PI5P4K alpha inh = inhibitors of human PI5P4K alpha; PI5P4Kalpha enzyme, ADP-Glo luminescence, 60 min; active compounds read low; max response, %; hit rate 1.2% among 330,000; active means max response of -50% or lower; inconclusive means between -30% and -50%; inactive means -30% or higher; further: value at the top dose of about 77 µM; on the % scale 0 is the no-effect control and ±100 the full control effect
# Target sequence (P48426 whole entry, looked up): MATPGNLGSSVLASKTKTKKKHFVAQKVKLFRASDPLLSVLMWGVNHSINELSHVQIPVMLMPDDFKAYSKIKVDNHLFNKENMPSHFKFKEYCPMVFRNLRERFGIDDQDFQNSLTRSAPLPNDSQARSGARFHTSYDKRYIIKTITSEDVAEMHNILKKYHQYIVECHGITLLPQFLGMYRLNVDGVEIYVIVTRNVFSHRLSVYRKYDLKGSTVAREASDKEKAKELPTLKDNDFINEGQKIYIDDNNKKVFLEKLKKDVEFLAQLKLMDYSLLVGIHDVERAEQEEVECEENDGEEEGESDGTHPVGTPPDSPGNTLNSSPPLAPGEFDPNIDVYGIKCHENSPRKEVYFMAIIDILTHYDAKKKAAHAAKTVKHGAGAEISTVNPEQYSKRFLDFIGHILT
#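 ADP-Glo luminescence end-point read after a 60 min room-temperature kinase reaction of PI5P4Kalpha plus substrate, initiated with ATP at 5 microM final. Buffer: 0.038 M HEPES pH 7.4, EGTA, 0.1% CHAPS, 5% DMSO.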
# The depositor's hits bear a star; ? = inconclusive; nt = not tested or not shown; ! = not confirmed by another sample; [ ] = dose if it differs, or a comment. Unless noted, the call rests on the fitted dose curve; in most records, active means well fitted curve in the direction sought with a large enough effect; inconclusive means small, poorly fitted or top-dose-only effect, or another doubt; inactive means no such curve, though single readings can be large; an effect the other way counts as inactive or inconclusive.
SMILES,WRN helicase inh,Pol iota inh,POLH inh,Pol beta inh,POLK inh,PI5P4K alpha inh
NC(Cc1ccc(Oc2cc(I)c(O)c(I)c2)c(I)c1)C(=O)O (stereo not drawn),nt,nt,nt,nt,7.1µM*,nt
O=[N+]([O-])c1cc(O)c(O)c([N+](=O)[O-])c1,-7%,?,?,5%[57.1 µM],16µM*!,-23
COc1cccc([C@@]2(O)CCCCC2CN(C)C)c1 (stereo partly drawn),nt,nt,nt,nt,8%[60.1 µM],nt
C=CCN1C(=O)NC(=O)/C(=C/c2c(CCN(C)C(=O)c3ccccc3)cc3c(c2OC)OCO3)C1=O,-3%,-14%,1%,16%,-10%,?
NC(=S)/N=C/c1c(O)[nH]c(=O)[nH]c1=O,-4%[11.6 µM],89%,12%,-14%,?,-60*
O=C(Nc1ccc(F)cc1F)c1cccn(Cc2ccccc2)c1=O,-2%,-26%,-6%,-3%,4%,14
C/C(CC(c1ccccc1)c1c(O)c2ccccc2oc1=O)=N\Nc1ccc([N+](=O)[O-])cc1[N+](=O)[O-] (stereo not drawn),-11%,?,6%,14%,-12%,-5
COc1ccc(CNC(=O)Cn2c(=O)nc(-c3ccccc3F)c3cc(Cl)ccc32)cc1,nt,9%,?,4%,-9%[60.1 µM],nt
CCN(CC)c1ccc(/C=C/[N+](=O)[O-])cc1,-20%,?,-10%,-12%,2%,-4
CC1=C[C@H]2[C@]3(O)C(C=C(CO)C[C@]2(O)C1=O)[C@@H]1C(C)(C)[C@]1(O)[C@H](O)[C@H]3C (stereo partly drawn),nt,nt,nt,nt,18%[60.1 µM],nt
C/C(CC(=O)Nc1ccc(Cl)cn1)=N\NC(=O)Cc1cccs1,-12%,148%,-22%,18%,-2%,6
O=c1c2ccccc2nc(/C=C/c2ccccc2)n1-c1ccc(O)cc1,-11%,50%,-11%,12%,-5%,-3
CCN1C(=O)C(=C2C=C(C)N(Cc3ccco3)C(C)=C2)C(=O)N(CC)C1=S,-4%,37%,-17%,3%,-5%,0
O=C(N/N=C/c1c(O)n(CCC2=CCCCC2)c(=S)[nH]c1=O)c1ccccc1,-20%,-1%,-20%,-24%,-12%,-59*
CCCCCCCCn1sccc1=O,-4%,?,0%,nt,14%,-77*
CCCCNC(=O)c1c(N)n(CCCOC)c2nc3ccccc3nc12,-8%,2.5µM*,-7%,18%,-18%,nt
CC1=C(C(=O)O)N2C(=O)C(NC(=O)c3nn(C)cc3[N+](=O)[O-])C2SC1 (stereo not drawn),-11%,?,-10%,19%,-4%,-17
NC(=O)C1CCN(/C=C2\C(=O)NC(=O)N(Cc3ccco3)C2=O)CC1,?,20µM*,18µM*,?,79µM*,-61*
O=C1NC(=O)C(=Cc2ccc(Cl)cc2)C(=O)N1,-32%,nt,nt,nt,nt,?
CCN1C(=O)/C(=C\c2ccc([N+](=O)[O-])s2)C(=O)NC1=S,nt,nt,nt,4.5µM*,nt,nt
Oc1c(Cl)cc(Cl)cc1CN1CCN(Cc2ccccc2)CC1,-26%,32µM*,-5%,11%,-13%,nt
CC(C)C[C@H](NC(=O)[C@H](Cc1ccccc1)NC(=O)CNC(=O)[C@H](C)NC(=O)[C@@H](N)Cc1ccc(O)cc1)C(=O)O,nt,nt,nt,nt,7%[19.4 µM],nt
O=C(NN=Cc1ccc(N(CCCl)CCCl)cc1)c1cc(=O)[nH]c(=O)[nH]1,-3%,?,-16%,nt,6%,-2
COc1ccc(-n2c(O)c(/C=C3\C=Nc4ccc(Br)cc43)c(=O)[nH]c2=O)c(OC)c1,-13%[11.6 µM],?,79µM*,20%,-15%,?
CC1CCCC(C)N1C(=O)CSc1nc2c(c(=O)n(C)c(=O)n2C)n1C (stereo not drawn),-21%,48%,-13%,1%,12%,2
SMILES,WRN helicase inh,Pol iota inh,POLH inh,Pol beta inh,POLK inh,PI5P4K alpha inh
CC[C@H](C)[C@H](NC(=O)[C@@H](N)Cc1ccc(O)cc1)C(=O)NCC(=O)N[C@@H](CO)C(=O)N[C@@H](CCCN=C(N)N)C(N)=O,nt,nt,nt,nt,19%[60.1 µM],nt
Cc1cc(Oc2cc(NN3CCCCC3)c([N+](=O)[O-])cc2[N+](=O)[O-])ccc1[N+](=O)[O-],-14%,?,-11%,40µM*,-21%,?
CCOC(=O)C1CCN(/C=C2/C(=O)NC(=O)N(Cc3ccco3)C2=O)CC1,?,18µM*,7.1µM*,22µM*,35µM*,-73*
Cc1ccc(/C=C2\C(=O)NC(=O)N(Cc3ccccc3Cl)C2=O)o1,?,25µM*,79µM*,?,?,?
Cc1nn2c(=O)cc(COC(=O)c3ccccc3NC(=O)c3cccs3)nc2s1,nt,4%,89µM*,21%,-3%[60.1 µM],nt
COc1ccccc1[N+](=O)[O-],-3%,?,-6%,nt,-9%,0
C=C(C)C1CCC(C)=CC1c1c(OC)cc(C)cc1OC (stereo not drawn),nt,nt,nt,nt,2%[60.1 µM],nt
CCOC(=O)c1c(NS(=O)(=O)c2ccccc2)n(CCCOC)c2nc3ccccc3nc12,-30%,1.1µM*,?,1%,-22%,1
COc1ccc(-n2ncc(C(=O)N3CCN(c4cc(C)ccc4C)CC3)c2C2CCN(C(=O)OC(C)(C)C)CC2)cc1,nt,33%,-24%,0%,-17%,nt
Cc1cc(/C=C2\C(=O)NC(=O)N(c3ccc(F)cc3)C2=O)c(C)n1-c1ccc(C(=O)O)cc1,-13%[11.6 µM],?,?,15%,-18%,?
CCN(CC)S(=O)(=O)c1ccc(NN=C(C#N)C#N)cc1,-23%,-8%,-16%,1%,-22%,-58*
Cc1cc(=O)n(-c2ccccc2Cl)[nH]1,-8%[11.6 µM],2.8µM*,-5%,10%,0%,-2
O=C(O)c1cc(S(=O)(=O)Nc2ccccc2C(=O)O)ccc1O,-10%,-15%,-17%,?,-12%,-54*
Oc1ccc(/C=N/NP(=S)(c2ccccc2)c2ccccc2)c(O)c1O,?,?,?,14µM*,-40%,-51*
C#CCOCCOCCOCCNc1nc(N2CCN(C(=O)CCCCCCCCCCNC(=O)[C@H]([C@@H](C)CC)n3cc(CCCCN=C(N)N)nn3)CC2)nc(N2CCN(C(=O)CCCCCCCCCCNC(=O)[C@H](CO)n3cc(CCCCCN)nn3)CC2)n1,22µM*,?,79µM*,nt,12%,?
CC1(C)OC(c2ccccc2)=C/C(=C/C=C2C(=O)NC(=O)NC2=O)O1,?,?,?,14µM*,-32%,-23
